Shown are actives, neighbours in structure and some others; about 9.4% of the full set was active somewhere.
SMN2 splice up: SMN2 splice variant enhancement | Potency, µM (doses to about 46.1 µM), most hits filed as activators | hit rate 2.8% among 210,000 | AID 1458 | HEK293 SMN2-luciferase splicing reporter, luminescence, 30-36 h; further: nearly all actives have a fitted effect of over 55% in size
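HEK293 cells carry an SMN2 minigene-luciferase reporter in which exon 7 inclusion puts luciferase in frame. Cells were seeded at 2000 cells/well, attached for 10-12 hours, then exposed to compounds for 30-36 hours at 37C before ONE-Glo luminescence.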
ELG1 genotoxic: induces genotoxicity in HEK293T cells with luciferase-tagged ELG1; Potency, µM (highest dose often 46 µM), most hits filed as activators; AID 504466; HEK293T ELG1-luciferase reporter, luminescence, 16 h; hit rate 1.3% among 330,000; further: nearly all actives have a fitted effect of over 60% in size
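DMSO vehicle served as control against compound-treated ELG1-luciferase HEK293T cells; exposure lasted 16 hr at 37 °C and 5% CO2, followed by ONE-Glo luminescence detection after 30 min.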
Rab9 prom act: activates the Rab9 promoter | Huh7 Rab9 promoter-luciferase reporter, luminescence, 24 h | AID 485297 | hit rate 2.8% among 320,000 | Potency, µM (top dose mostly 9.22 µM), usual class: activators; further: nearly all actives have a fitted effect of over 60% in size
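Huh7 cells stably carrying a Rab9 promoter-luciferase reporter, 1500 cells per well in OP-MEM I with 10% FBS, treated with compound 24 hours at 37C. Luciferase activity read by luminescence after 10 minutes with Amplite reagent.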
FLuc modulator: firefly luciferase modulation, counter-screen for miR-21 project; Potency, µM (doses to about 57.5 µM), actives largely listed as inhibitors; hit rate 6.9% among 360,000; purified FLuc, Km substrates, luminescence inhibition; further: nearly all actives have a fitted effect of over 55% in size
Target sequence (P08659 whole entry, looked up): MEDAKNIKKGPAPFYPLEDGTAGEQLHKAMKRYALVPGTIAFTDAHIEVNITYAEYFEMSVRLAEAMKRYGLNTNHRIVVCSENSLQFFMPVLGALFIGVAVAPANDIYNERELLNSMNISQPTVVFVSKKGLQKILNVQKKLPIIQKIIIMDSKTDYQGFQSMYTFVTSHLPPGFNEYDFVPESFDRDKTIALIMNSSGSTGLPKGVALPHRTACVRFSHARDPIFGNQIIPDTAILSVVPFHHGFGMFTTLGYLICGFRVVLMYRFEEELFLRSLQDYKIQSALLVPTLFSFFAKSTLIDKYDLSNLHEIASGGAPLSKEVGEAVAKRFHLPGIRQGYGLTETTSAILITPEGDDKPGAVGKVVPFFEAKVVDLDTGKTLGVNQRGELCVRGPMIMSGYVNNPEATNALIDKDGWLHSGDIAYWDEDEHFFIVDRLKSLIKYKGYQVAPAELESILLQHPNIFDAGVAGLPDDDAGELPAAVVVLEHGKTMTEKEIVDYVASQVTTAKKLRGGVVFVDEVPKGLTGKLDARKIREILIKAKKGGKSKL
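Biochemical qHTS of compounds, final roughly 60 µM downward over six points, against 10 nM purified firefly luciferase using Km concentrations of substrates (10 uM D-luciferin, 10 uM ATP) in Tris acetate pH 7.5 buffer; luminescence output.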
NPC1 promoter act: activates the NPC1 promoter; Huh7 NPC1 promoter luciferase reporter, 24 h; Potency, µM (highest dose often 9.22 µM), most hits filed as activators; hit rate 2.4% among 320,000; AID 485313; further: nearly all actives have a fitted effect of over 60% in size
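Huh7 cells stably carrying NPC1 promoter–luciferase, plated in Opti-MEM with 10% FBS for 2 h, were exposed to compound in DMSO for 24 h at 37 °C; luciferase reagent was added for 10 min and luminescence read.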
ELG1 repair inh: ELG1-dependent DNA repair inhibition; HEK293T ELG1-luciferase reporter, luminescence, 16 h; DNA damage induced by 5-fluorouridine; Potency, µM (doses to about 46.1 µM), actives largely listed as inhibitors; hit rate 2.3% among 330,000; AID 504467; further: nearly all actives have a fitted effect of over 55% in size
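Quantitative HTS, concentration-response format. 2,000 cells/well co-treated with 5-fluorouridine and compound, 16 hr in 5% CO2 at 37 °C; ONE-Glo luminescence read after 30 min.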
Hits are given with their value; – = inactive; ? = inconclusive; · = not tested or not shown; [ ] = another dose, or the depositor's remark. The call rests on the fitted dose curve; in most records, active means well fitted curve in the direction sought with a large enough effect; inconclusive means small, poorly fitted or top-dose-only effect, or another doubt; inactive means no such curve, though single readings can be large; an effect the other way counts as inactive or inconclusive.

SMILES | SMN2 splice up | ELG1 genotoxic | Rab9 prom act | FLuc modulator | NPC1 promoter act | ELG1 repair inh
CC1=C(C(=O)Nc2ccccc2)C(c2ccc(O)cc2)n2nc(-c3ccc(Cl)cc3)nc2N1 (stereo not drawn) | – | · | · | – | · | ·
COc1ccc2nc(NCN3C(=O)c4ccccc4C3=O)sc2c1 | –[9.22 µM] | · | · | · | · | ·
COc1ccc(CC(=O)Nc2cccc(-c3cn4ccccc4n3)c2)cc1 | – | – | – | 8.5µM | – | ?
CC(C)OCCCn1c(=O)c2ccccc2n2c(-c3ccc(F)cc3)nnc12 | · | · | · | – | · | ·
Cn1c(NC(=O)CCc2ccccc2)cc(=O)n(C)c1=O | ? | 16µM | 2.8µM | 13µM | ? | ?
Cc1cc(C2=NNC(=NCCc3ccccc3)SC2)c(C)n1CC1CCCO1 (stereo not drawn) | – | – | ? | 15µM | – | ?
Cn1c(CCNC(=O)c2ccccc2)nc2cc(NC(=O)c3ccco3)ccc21 | – | ? | – | ? | – | ?
CCc1nn(CC(=O)N2CCC(C)CC2)c(=O)c2cc3occc3n12 | · | · | · | – | · | ·
Cc1cc(C)c(NC(=O)Cn2c(=O)n(CC3CCCO3)c(=O)c3ccccc32)c(C)c1 (stereo not drawn) | – | · | · | – | · | ·
COc1ccc(C(=O)NCCc2cn3ccccc3n2)cc1 | · | – | – | – | – | ?
CCOc1[nH]c(/N=C/c2ccco2)c(C#N)c1C#N | – | – | – | ? | – | –
Cc1nc(SCc2cccc(C(=O)O)c2)nc2c1CCCC2 | 4.47µM | – | – | 8.49µM | – | ?
COc1ccc(CN2C(=O)N(c3ccc(F)cc3)C(=O)C2CC(=O)Nc2cc(OC)cc(OC)c2)cc1 (stereo not drawn) | · | · | · | – | · | ·
O=C(Nc1nnc(C2CC2)s1)c1cc2ccccc2o1 | · | ? | 3.55µM | 13.5µM | 2.82µM | ?
CC(Sc1nnc(NCc2ccccc2)s1)C(=O)Nc1ccc2c(c1)C(=O)c1ccccc1C2=O (stereo not drawn) | 1.3µM | – | ? | ? | ? | –
COc1cc(NCCC(=O)O)c2ncccc2c1 | –[9.22 µM] | · | · | · | · | ·
CCOCCCNC(=O)c1c(NC(=O)c2cc(=O)c3ccccc3o2)sc2c1CCC2 | – | · | · | – | · | ·
CCc1ccc(NC(=O)CSc2nc(-c3ccccc3)c(C#N)c(=O)[nH]2)cc1 | · | · | · | 11µM | · | ·
CCOc1ccc(/C=C2\SC(=S)N(Nc3ccccc3)C2=O)cc1OC | – | – | – | 11µM | – | ?
C=CCn1c(SCc2ccc(C(=O)Nc3ccccc3)cc2)nnc1-c1ccccc1 | – | – | – | 13µM | – | –
O=C(Nc1nnc(N2CCCC2)s1)Nc1cc(F)ccc1F | · | · | · | – | · | ·
Cc1ccc2nc(-c3ccc(NC(=O)Cc4ccccc4)cc3)sc2c1 | ? | · | · | 11µM | · | ·
Cc1onc(-c2ccccc2)c1C(=O)OCC(=O)Nc1ccc2c(c1)OCO2 | – | – | – | – | – | –
CCC(/C=C1\Sc2ccc(OC)cc2N1CC)=C\c1sc2ccc(OC)cc2[n+]1CCCS(=O)(=O)[O-] | · | – | – | ? | – | ?
C[C@@H]1NCC[C@H](CC(=O)O)[C@H]1CC(=O)O | –[9.22 µM] | · | · | · | · | ·
SMILES | SMN2 splice up | ELG1 genotoxic | Rab9 prom act | FLuc modulator | NPC1 promoter act | ELG1 repair inh
CC(=O)N1c2ccc(S(=O)(=O)N3CCC(C(=O)NCc4ccc(Cl)cc4)CC3)cc2CC1C (stereo not drawn) | · | – | – | – | – | 10µM
COc1cc(/C=C2\SC(=S)N(NC(=O)c3ccccc3OC)C2=O)ccc1O | · | – | – | 4.3µM | – | –
CCc1cc(C(=O)Nc2sc(C)c(CC)c2C#N)no1 | – | · | · | 15µM | · | ·
Cc1ccc(CN2C(=O)CN(C3CCCCCC3)C(=O)C2c2ccc(F)cc2)cc1 (stereo not drawn) | · | · | · | – | · | ·
O=C(O)c1cccc(N/N=C/c2sc(N3CCOCC3)nc2-c2ccccc2)c1 | –[1.84 µM] | 14.6µM | 2.82µM | 1.2µM | 3.98µM | ?
CCc1ccc(OCC(=O)Nc2ccc(S(=O)(=O)Nc3onc(C)c3C)cc2)cc1 | – | · | · | 12µM | · | ·
O=C(CSc1nc2cc3ccccc3cc2[nH]1)Nc1cccc(C(F)(F)F)c1 | – | · | · | – | · | ·
O=C(c1cc(-c2ccc(Cl)cc2)on1)N1CCOCC1 | 3.2µM | 0.92µM | 1µM | 2.7µM | 0.4µM | ?
COc1ccc(-c2cc(C(=O)Nc3cccc(O)c3)no2)cc1 | · | ? | 4µM | 0.38µM | ? | ?
Cc1cccc(CCNC(=O)c2nn(C)c3c2CSc2ccccc2-3)c1 | · | · | · | – | · | ·
COCCOC(=O)c1c(C)oc2ccc(OCc3ccccc3)cc12 | – | – | – | – | – | ?
COC(=O)N[C@@H](c1ccc(Br)cc1)C(C(=O)OC)C(=O)OC | – | · | · | · | · | ·
CN(C)S(=O)(=O)c1cccc(NC(=O)COC(=O)CCSc2ccc(Cl)cc2)c1 | – | – | – | 21µM | – | –
CCCC(=O)Nc1ccc2oc(-c3ccc(OC)c(Br)c3)nc2c1 | – | ? | 6.3µM | ? | ? | ?
O=C(NC1CCCCC1)c1cc(-c2ccccc2Cl)on1 | · | 21µM | 2.8µM | ? | ? | ?
O=C(CCC(=O)OCC(=O)c1ccc(Cl)cc1)NC1CCCCC1 | – | – | – | – | – | –
Cc1ccc(/C=N/NC(=O)c2ccc(C(=O)N/N=C/c3ccc(C)s3)o2)s1 | – | – | – | ? | – | –
CC(=O)Nc1nc(C)c(-c2csc(Nc3ccccn3)n2)s1 | 13µM | – | 1.6µM | 11µM | 3.5µM | ?
Cc1ccc(CSc2nnc(SCC(=O)N/N=C/c3ccccc3OCC(=O)O)s2)cc1 | · | – | – | 1.51µM | – | –
CCOC(=O)CSc1nc2ccc(C)cc2cc1C#N | 15.8µM | 2.31µM | 1.41µM | 12µM | 2.82µM | ?
C=CCn1c(C)nnc1SCC(=O)Nc1nccs1 | · | – | 0.089µM | – | ? | –
CCc1ccc(CN(C(=O)c2cc3ccccc3oc2=O)C2CCS(=O)(=O)C2)cc1 (stereo not drawn) | 18µM | ? | 4µM | 19µM | 2.8µM | ?
Nc1c(-c2ccccn2)cnn1-c1nc(-c2ccc(F)cc2)cs1 | – | – | – | 9.5µM | – | –
CC(C)c1ccc(NC(=O)CCCc2nc(-c3ccc(Cl)cc3)no2)cc1 | · | · | · | – | · | ·
COc1ccccc1/C=C/C(=O)/C=C/c1ccccc1O | · | – | – | 3.4µM | – | ?
SMILES | SMN2 splice up | ELG1 genotoxic | Rab9 prom act | FLuc modulator | NPC1 promoter act | ELG1 repair inh
COc1ccc(CCNC(=O)c2ccc(-c3ccc([N+](=O)[O-])cc3Cl)o2)cc1OC | – | – | – | – | – | 18µM
Cc1ccc(N(CC(=O)Nc2cc(C)ccc2C)S(=O)(=O)c2c(C)noc2C)cc1 | – | · | · | – | · | ·
COc1cccc(-c2cc(C(=O)Nc3nc4ccccc4s3)c3ccccc3n2)c1 | – | – | – | 17µM | – | –
CCOc1ccc(CCNC(=O)c2cc(C)nc3c2c(C)nn3-c2cccc(F)c2)cc1 | · | · | · | – | · | ·
CC1=C(c2ccc(C)c(C)c2)S(=O)(=O)N=C1N1CCC(C(=O)N2CCCCC2)CC1 | · | · | · | – | · | ·
Cc1ccccc1-c1cc(=O)c2ccccc2o1 | · | – | · | · | · | –
